# SNCA expr inhib = Primary qHTS assay for inhibitors of alpha-synuclein gene (SNCA) expression | HEK-293 SNCA-luciferase knock-in, luminescence, 24 h | Potency, µM (highest dose often 57.2 µM), inactives show at the top dose activity change, negative = inhibition, most hits filed as inhibitors | hit rate 0.17% among 140,000 | AID 1671194, 2021;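 also: potency is read from the fitted curve at half-maximal effect; plate controls were DMSO cells for no effect and cell-free wells for full effect; nearly all actives have a fitted effect of over 45% in size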
# KDM5B inhibitor = Primary screen for KDM5B Histone Demethylases FDH-coupled qHTS; hit rate 2.6% among 220,000; AID 1347165, 2019; Potency, µM (series often up to 57.7 µM), most hits filed as inhibitors; KDM5B demethylase, FDH-coupled NADH fluorescence (FDH is formaldehyde dehydrogenase); Lysine-specific demethylase 5B (Homo sapiens), Q9UGL1; also: potency is read from the fitted curve at half-maximal effect; 0% is about no effect; nearly all actives have a fitted effect of over 70% in size
#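 Here, H3K4me3 peptide (12.5 µM in substrate mix) is demethylated by KDM5BΔAP, 200 nM final, after 10 min compound exposure. Formaldehyde product is coupled through FDH (0.25 U/mL in mix) to NADH fluorescence; 30-min ΔRFU feeds dose-response curves.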
# IP6K1 inhibitor = Primary qHTS assay for small molecule inhibitors of Inositol hexaphosphate kinase 1 (IP6K1). IP6K1 kinase, ADP-Glo luminescence, 2 h; stronger effect = lower value. hit rate 0.81% among 140,000. activity change, % (series mostly up to about 58 µM). Inositol hexakisphosphate kinase 1 (Homo sapiens), Q92551. AID 1645851, 2021; in the data active = activity change below about -25%; also: % is scaled to controls: 0 for no effect and ±100 for the full control effect
#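 ADP-Glo luminescence measures ADP made by human IP6K1 during a 2 h RT reaction with ATP/IP6 (mix at 1.3 mM/130 uM); top library doses 57.5 and 19.1 uM final.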
# SNCA viab count = GF-AFC viability counterscreen for inhibitors of alpha-synuclein gene (SNCA) expression. HEK-293-SNCA-luc viability, GF-AFC fluorescence, 24 h. Potency, µM (titrated, usually from 57.1 µM), for inactives: top-dose activity change, negative = cytotoxicity, usual class: cytotoxic. hit rate 0.12% among 150,000;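 also: potency is read from the fitted curve at half-maximal effect; 0% = DMSO-treated cells and -100% = medium-only wells without cells; nearly all actives have a fitted effect of over 30% in size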
#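 Cytotoxicity counterscreen: after 24 h compound treatment of genome-edited SNCA-luciferase HEK-293 cells, live-cell protease substrate GF-AFC read by fluorescence after 30 min; activity scaled between DMSO (0%) and medium-only (-100%), curves Hill-fitted.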
# * hit, by the source's call; i = inactive; ? = inconclusive; · = not tested or not shown; ! = not active in a repeat; [ ] = another dose, or the depositor's remark. Rows were chosen to be rich in hits. Some 3% of all compounds tested hit in one or more screens of this group. Unless noted, calls follow the shape of the dose curve; as a rule, active = well fitted curve in the direction sought with a large enough effect; inconclusive = small, poorly fitted or top-dose-only effect, or another doubt; inactive = no such curve, though single readings can be large; an effect the other way counts as inactive or inconclusive.
SMILES,SNCA expr inhib,KDM5B inhibitor,IP6K1 inhibitor,SNCA viab count
CCOc1cccc(CN(C)Cc2cn[nH]c2-c2ccc(F)cc2)c1O,-5%,?,0,-1%
COc1ccc(-c2cn(C)c(=O)n3cc(CN4CCNC(=O)C4)nc23)cc1,4%[87.6 µM],28µM*,-5,-6%[87.6 µM]
CN(C)C(=O)c1cc(-c2ccc(C(F)(F)F)cc2)nc2c1cnn2C,·,·,6,·
COc1ccc(OCC(O)CN2CCC(=O)N(Cc3ccco3)Cc3sccc32)cc1 (stereo not given),·,·,-12,·
COc1ccc(OCC2(C)COc3ccc(C(=O)NCc4ccco4)cc3N2)cc1 (stereo not given),-6%[87.6 µM],18µM*,-6,-3%[87.6 µM]
CCOCCn1c(N2CCN(Cc3ccc(Cl)cc3)CC2)nc2c1c(=O)[nH]c(=O)n2C,·,i,·,·
CCn1ccnc1CN(C)C(=O)c1cc(-c2cnc(N)nc2)nc2c(C)cccc12,2%,28µM*,1,-6%
Cc1nc2scc(CC(=O)N3CCCC3)n2c(=O)c1-c1cc(C)n(-c2ccccc2F)n1,9%,?,-7,1%
O=C(c1ccc(C(F)(F)F)cc1)N1CCN(C(=O)c2nc3cccnc3n(CCc3ccccc3)c2=O)CC1,-16%,·,1,-9%
COCCNC(=O)c1cc(C2CC2)nc2c1c(C1CCCN1)nn2C (stereo not given),0%,79µM*,4,1%
COc1ccc(OCC2(C)COc3ccc(C(=O)NCc4cccc(F)c4)cc3N2)cc1 (stereo not given),-26%[87.6 µM],32µM*,10,-9%[87.6 µM]
Cc1ccc(CNC(=O)c2cc3c(N(C)Cc4ccccc4)nc(C)cn3n2)cc1,3%,28µM*,4,4%
COc1ccccc1-c1cc2c(nc1OC)nc(CC1CC1)n2C,0%[87.6 µM],40µM*,13,2%[87.6 µM]
c1ccc(-c2ccnc3nc(C4CCC4)nn23)cc1,18%,28µM*,-5,2%
COc1ccc(NC(=O)c2nc3ccccc3nc2N2CCOCC2)c(OC)c1,·,i,·,·
CCNc1cc(N2CCC(CCC(=O)NC3CCCC3)CC2)ncn1,2.2µM*,i,14,-1%
Cc1cccc2c(C(=O)N(C)C(C)Cc3ccccn3)cc(-c3cnc(N)nc3)nc12 (stereo not given),-27%,32µM*,12,-3%
Cn1ccnc1-c1ccc(N2CC[C@](C)(O)[C@@H](O)C2)nn1,220%,?,-4,5%
Cc1ccc(NC(=O)c2ccc3c(c2)N(C)C2CCCCCN2C3=O)cc1C (stereo not given),97%,?,34,9%[12.5 µM]
COCCN[C@@H]1C[C@@H]2c3[nH]c4ccccc4c3C[C@@H](C(=O)OC)N2[C@H](c2ccc(C(F)(F)F)cc2)C1,-5%,?,-7,-1%
Cc1ccc(-n2ncc3c(N4CCCCC4)ncnc32)cc1Cl,7.1µM*,i,-4,7%
Cc1ccc(NC(=O)Cn2nc(C(N)=O)c3ccccc3c2=O)cc1,·,i,·,·
Nc1nc2c(c(C(=O)N[C@H](c3ccccn3)C3CC(O)C3)n1)CCCC2 (stereo not given in full),6%,28µM*,35,10%
O=C(NC1CC1)c1cc2c(=O)[nH]c(-c3ccccc3)cn2n1,?,28µM*,-3,-4%
O=C(NCc1ccncc1)c1cc(C2CC2)nc2onc(C3CCCN3)c12 (stereo not given),-1%,79µM*,9,2%
SMILES,SNCA expr inhib,KDM5B inhibitor,IP6K1 inhibitor,SNCA viab count
Cc1nn(CC(=O)NCCCN2CCCCC2)c(=O)c2nc(-c3ccccc3)sc12,10%,32µM*,3,-3%
Cc1cn2nc(C(=O)NCc3cccc(Cl)c3)cc2c(N(C)Cc2ccccc2)n1,2%,25µM*,-6,-4%
COc1ccc(CNC(=O)Cc2c(C)c3ccc(OC)c(C)c3oc2=O)cc1OC,·,i,·,·
COc1ccc(Nc2cc3c(cn2)CN(CCc2ccccc2)CCN3)cc1OC,4%[87.6 µM],?,-10,?
CCCc1noc(-c2cccn3c(CNC(=O)Cc4ccccc4OC)nnc23)n1,7%,i,8,1%
Cc1ccc(N2CC(NC(=O)c3ccc(Br)o3)CC2=O)cc1C (stereo not given),-11%,i,-13,-11%
CC(=O)N1CCN(c2cc(-c3noc([C@@H]4CCCN4Cc4ccc(C(F)(F)F)cc4)n3)ccn2)CC1,?,28µM*,12,-20%
O=C(NCc1ccccc1)c1nc2c(o1)CCN(Cc1ccc(F)cc1)CC2,-5%[87.6 µM],i,5,-5%[87.6 µM]
Nc1nc(SCc2nc(-c3cccc(C(F)(F)F)c3)no2)n[nH]1,·,i,·,·
CC1=C[C@@H](CNC(=O)COc2ccccc2)[C@H](C(C)C)C[C@H]1CC(=O)N1CCN(C)CC1,-8%,i,-6,-8%
O=C(c1nc(-c2cccc(C(F)(F)F)c2)c2cnccn12)N1CCOCC1,1%,10µM*,0,8%
Cc1ccc(-c2cc3c(=O)n(CCNC(=O)c4cccc(N(C)C)c4)ccn3n2)cc1C,99%,18µM*,-14,-9%
CCOc1ccc(-n2cc(-c3ccccc3)c3c(NC4CCCCC4)ncnc32)cc1,7%,i,6,3%
Cc1cnc(NC(=O)c2ccc3c(c2)OCCN(c2ccccc2)C3)s1,19%[87.6 µM],28µM*,-10,-10%[87.6 µM]
Cc1nc(-c2ccc(Cl)cc2)n(Cc2ccc(F)c(F)c2)c(=O)c1CCO,-13%,?,-1,4%
O=[S+]([O-])(NCC1CN(Cc2cccc(Cl)c2)CC12CN(c1ccccc1)C2)c1ccccc1 (stereo not given),?,?,7,-14%
COc1cccc(CC(=O)NCc2nnc3ccc(-c4ccccc4)nn23)c1,-14%,i,15,-13%
CC(=O)N1CCN(C(=O)c2nc(N)nc3c2CCCC3)CC(O)C1 (stereo not given),3%,25µM*,5,-2%
CC(C)c1noc(-c2cn(C3CCN(C(=O)c4cccc5[nH]ccc45)CC3)nn2)n1,-9%,28µM*,12,3%
Cc1ccc2c(C(=O)NCCc3cccnc3)cc(NC(=O)C(C)C)cc2n1,-10%,20µM*,17,-3%
COc1cccc(CN2CCC[C@@H](O)[C@H](NC(=O)c3ccc(OCc4ccccc4)cc3)C2)c1,?,i,-1,-21%
O=C(c1cc(-c2ccc(Cl)cc2Cl)c2nncn2n1)N1CCOCC1,-20%,79µM*,5,-9%[12.5 µM]
COc1nccnc1NC1CCN(C(=O)NCCc2ccccc2)CC1,33%,?,-10,-1%
O=c1cc(-c2ccccn2)oc2c(-c3ccc(CO)cc3)nccc12,?,28µM*,8,-4%[87.6 µM]
CC1(C(=O)NCc2cccnc2)CCCc2cnc(Nc3ccccc3)nc21 (stereo not given),-27%[87.6 µM],i,-1,-28%[87.6 µM]
SMILES,SNCA expr inhib,KDM5B inhibitor,IP6K1 inhibitor,SNCA viab count
O=C(NCc1ccc(Cl)nc1)c1ccc2ccnn2c1,-18%[87.6 µM],35µM*,5,2%[87.6 µM]
C=C1C(=O)O[C@@H]2/C=C(\C)CC/C=C(/C=O)[C@H](OC)[C@@H](OC(=O)C(C)C)[C@@H]12,·,·,-2,?
COCCN1C(=O)CS(=O)C12CCN(C(=O)c1ccc3cc[nH]c3c1)CC2 (stereo not given),-20%,18µM*,-8,-4%
O=C(NCc1ccc(F)c(F)c1)C1CCCN(c2ccnc3ccnn23)C1 (stereo not given),10%,·,17,-12%
COc1ccccc1-c1nc(C(=O)N2CCOCC2)n2ccncc12,3%,100µM*,-7,-4%
COc1ccc(CN2CCNc3cnc(OCc4cccnc4)cc3C2)cc1,-20%[87.6 µM],28µM*,-16,-1%[87.6 µM]

# Assay outcomes as filed in PubChem.
